According to ChEMBL document CHEMBL1961873, “Compounds: GSK PKIS; Assays: Nanosyn kinase panel” (2012):

Key:
[1] = target: Rho-associated protein kinase 1 (Homo sapiens) (UniProt Q13464); details: at 1 µM;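 also: reported values are mean percent inhibition of ROCK1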
[2] = target: Rho-associated protein kinase 2 (Homo sapiens) (UniProt O75116); details: at 0.1 µM
[3] = target: Rho-associated protein kinase 2 (Homo sapiens) (UniProt O75116); details: at 1 µM
[4] = target: Ribosomal protein S6 kinase alpha-1 (Homo sapiens) (UniProt Q15418); details: at 0.1 µM
[5] = target: Ribosomal protein S6 kinase alpha-1 (Homo sapiens) (UniProt Q15418); details: at 1 µM
[6] = target: Ribosomal protein S6 kinase alpha-3 (Homo sapiens) (UniProt P51812); details: at 0.1 µM
[7] = target: Ribosomal protein S6 kinase alpha-3 (Homo sapiens) (UniProt P51812); details: at 1 µM
[8] = target: Ribosomal protein S6 kinase alpha-2 (Homo sapiens) (UniProt Q15349); details: at 0.1 µM
[9] = target: Ribosomal protein S6 kinase alpha-2 (Homo sapiens) (UniProt Q15349); details: at 1 µM
[10] = target: Ribosomal protein S6 kinase alpha-6 (Homo sapiens) (UniProt Q9UK32); details: at 0.1 µM
[11] = target: Ribosomal protein S6 kinase alpha-6 (Homo sapiens) (UniProt Q9UK32); details: at 1 µM
[12] = target: T1, Serine/threonine-protein kinase Sgk1 (Homo sapiens) (UniProt O00141); details: at 0.1 µM
T1 sequence (whole entry): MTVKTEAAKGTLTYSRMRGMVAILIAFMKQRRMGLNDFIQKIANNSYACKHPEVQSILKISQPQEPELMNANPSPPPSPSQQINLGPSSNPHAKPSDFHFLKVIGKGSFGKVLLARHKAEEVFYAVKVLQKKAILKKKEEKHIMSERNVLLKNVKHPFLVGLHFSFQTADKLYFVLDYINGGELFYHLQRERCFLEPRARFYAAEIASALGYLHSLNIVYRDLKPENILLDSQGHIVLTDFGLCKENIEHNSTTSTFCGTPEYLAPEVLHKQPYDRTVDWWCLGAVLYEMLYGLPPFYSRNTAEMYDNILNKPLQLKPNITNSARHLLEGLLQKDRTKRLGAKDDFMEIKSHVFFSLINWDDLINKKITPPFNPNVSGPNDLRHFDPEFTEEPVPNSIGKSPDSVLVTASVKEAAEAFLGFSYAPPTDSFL

[13] = target: T1, Serine/threonine-protein kinase Sgk1 (Homo sapiens); details: at 1 µM
[14] = target: T2, Serine/threonine-protein kinase Sgk2 (Homo sapiens) (UniProt Q9HBY8); details: at 0.1 µM
T2 sequence (whole entry): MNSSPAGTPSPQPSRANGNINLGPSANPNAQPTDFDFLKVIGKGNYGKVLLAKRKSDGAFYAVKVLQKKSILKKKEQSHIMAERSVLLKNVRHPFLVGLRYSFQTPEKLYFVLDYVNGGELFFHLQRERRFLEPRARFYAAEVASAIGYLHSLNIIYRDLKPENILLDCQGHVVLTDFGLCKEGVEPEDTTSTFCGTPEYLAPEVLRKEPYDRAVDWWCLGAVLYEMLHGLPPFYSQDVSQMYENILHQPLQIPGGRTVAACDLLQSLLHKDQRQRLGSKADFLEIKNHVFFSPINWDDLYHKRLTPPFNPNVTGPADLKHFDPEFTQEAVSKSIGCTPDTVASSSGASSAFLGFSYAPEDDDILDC

[15] = target: T2, Serine/threonine-protein kinase Sgk2 (Homo sapiens); details: at 1 µM
[16] = target: T3, Serine/threonine-protein kinase Sgk3 (Homo sapiens) (UniProt Q96BR1); details: at 0.1 µM
T3 sequence (whole entry): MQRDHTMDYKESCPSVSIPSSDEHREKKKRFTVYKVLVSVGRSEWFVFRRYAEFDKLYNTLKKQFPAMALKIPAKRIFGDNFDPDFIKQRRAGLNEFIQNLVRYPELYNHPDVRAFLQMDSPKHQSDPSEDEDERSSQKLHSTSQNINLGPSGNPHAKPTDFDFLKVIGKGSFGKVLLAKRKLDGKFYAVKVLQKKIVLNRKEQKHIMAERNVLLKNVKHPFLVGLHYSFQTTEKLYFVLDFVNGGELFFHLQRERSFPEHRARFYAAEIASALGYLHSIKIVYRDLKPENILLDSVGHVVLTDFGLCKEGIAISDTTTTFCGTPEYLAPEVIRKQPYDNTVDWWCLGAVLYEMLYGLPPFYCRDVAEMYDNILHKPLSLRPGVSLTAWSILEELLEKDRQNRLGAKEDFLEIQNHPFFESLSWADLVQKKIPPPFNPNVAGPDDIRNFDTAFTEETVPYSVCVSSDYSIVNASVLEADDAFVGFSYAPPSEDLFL

[17] = target: T3, Serine/threonine-protein kinase Sgk3 (Homo sapiens); details: at 1 µM
[18] = target: 5'-AMP-activated protein kinase catalytic subunit alpha-1 (Homo sapiens) (UniProt Q13131); details: at 0.1 µM
[19] = target: 5'-AMP-activated protein kinase catalytic subunit alpha-1 (Homo sapiens) (UniProt Q13131); details: at 1 µM
[20] = target: 5'-AMP-activated protein kinase catalytic subunit alpha-2 (Homo sapiens) (UniProt P54646); details: at 0.1 µM;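 also: mean inhibition measured on the AMPK complex of alpha2, beta1 and gamma1 subunits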

Rho-associated protein kinase 2 (Homo sapiens), sequence (O75116 whole entry, looked up): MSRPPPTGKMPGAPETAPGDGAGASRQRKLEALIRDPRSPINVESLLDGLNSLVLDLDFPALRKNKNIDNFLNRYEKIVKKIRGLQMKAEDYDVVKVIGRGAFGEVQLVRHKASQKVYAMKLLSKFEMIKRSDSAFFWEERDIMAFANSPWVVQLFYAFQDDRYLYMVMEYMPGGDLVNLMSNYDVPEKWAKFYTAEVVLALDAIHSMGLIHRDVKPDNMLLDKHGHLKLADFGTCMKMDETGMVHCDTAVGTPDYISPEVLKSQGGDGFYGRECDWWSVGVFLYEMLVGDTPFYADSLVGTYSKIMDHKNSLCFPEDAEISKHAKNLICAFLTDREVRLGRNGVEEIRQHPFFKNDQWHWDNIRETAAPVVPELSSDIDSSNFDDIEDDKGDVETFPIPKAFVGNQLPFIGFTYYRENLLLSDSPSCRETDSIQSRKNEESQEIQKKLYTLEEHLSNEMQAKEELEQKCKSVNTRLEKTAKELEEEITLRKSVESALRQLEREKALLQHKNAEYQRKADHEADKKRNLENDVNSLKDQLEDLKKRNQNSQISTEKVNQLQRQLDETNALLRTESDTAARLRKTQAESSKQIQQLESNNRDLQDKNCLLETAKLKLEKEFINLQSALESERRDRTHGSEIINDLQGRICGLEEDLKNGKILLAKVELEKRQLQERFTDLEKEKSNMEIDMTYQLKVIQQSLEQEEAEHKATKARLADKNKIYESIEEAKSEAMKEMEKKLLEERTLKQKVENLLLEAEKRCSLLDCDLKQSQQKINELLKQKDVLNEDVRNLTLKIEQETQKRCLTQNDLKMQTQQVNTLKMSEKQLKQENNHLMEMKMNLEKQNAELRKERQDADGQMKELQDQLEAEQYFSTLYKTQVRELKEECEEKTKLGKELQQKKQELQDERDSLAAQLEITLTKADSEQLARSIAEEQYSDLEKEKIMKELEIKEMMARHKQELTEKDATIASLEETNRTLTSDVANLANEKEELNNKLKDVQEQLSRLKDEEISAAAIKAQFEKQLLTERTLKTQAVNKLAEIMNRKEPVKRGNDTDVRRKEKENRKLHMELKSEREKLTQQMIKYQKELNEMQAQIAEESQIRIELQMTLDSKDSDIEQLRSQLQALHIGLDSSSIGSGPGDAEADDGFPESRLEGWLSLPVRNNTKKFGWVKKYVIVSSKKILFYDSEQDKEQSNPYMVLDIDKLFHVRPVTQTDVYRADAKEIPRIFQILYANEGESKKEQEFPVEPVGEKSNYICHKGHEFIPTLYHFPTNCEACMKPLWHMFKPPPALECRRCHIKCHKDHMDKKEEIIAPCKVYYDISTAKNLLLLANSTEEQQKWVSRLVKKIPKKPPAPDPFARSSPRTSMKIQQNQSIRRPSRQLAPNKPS
Ribosomal protein S6 kinase alpha-3 (Homo sapiens), sequence (P51812 whole entry): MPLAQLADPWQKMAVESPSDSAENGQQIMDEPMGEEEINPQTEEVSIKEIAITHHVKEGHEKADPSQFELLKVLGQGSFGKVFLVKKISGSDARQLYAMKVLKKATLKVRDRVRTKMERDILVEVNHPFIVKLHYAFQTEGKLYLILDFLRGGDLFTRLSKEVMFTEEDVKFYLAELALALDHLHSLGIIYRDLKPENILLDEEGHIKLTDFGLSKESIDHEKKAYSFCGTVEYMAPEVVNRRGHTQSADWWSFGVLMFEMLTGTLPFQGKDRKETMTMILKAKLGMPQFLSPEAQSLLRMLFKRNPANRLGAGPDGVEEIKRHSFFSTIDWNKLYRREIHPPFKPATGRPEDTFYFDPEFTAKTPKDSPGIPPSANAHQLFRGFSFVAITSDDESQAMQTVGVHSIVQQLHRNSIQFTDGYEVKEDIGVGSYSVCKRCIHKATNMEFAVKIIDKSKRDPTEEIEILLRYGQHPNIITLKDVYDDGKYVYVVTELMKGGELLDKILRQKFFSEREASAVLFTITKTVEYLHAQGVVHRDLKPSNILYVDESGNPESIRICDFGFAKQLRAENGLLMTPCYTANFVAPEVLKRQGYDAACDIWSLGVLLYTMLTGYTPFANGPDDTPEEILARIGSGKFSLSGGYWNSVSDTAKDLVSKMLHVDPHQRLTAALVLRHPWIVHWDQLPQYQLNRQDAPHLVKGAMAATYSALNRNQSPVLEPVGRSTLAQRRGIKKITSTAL
Ribosomal protein S6 kinase alpha-1 (Homo sapiens), sequence (Q15418 whole entry): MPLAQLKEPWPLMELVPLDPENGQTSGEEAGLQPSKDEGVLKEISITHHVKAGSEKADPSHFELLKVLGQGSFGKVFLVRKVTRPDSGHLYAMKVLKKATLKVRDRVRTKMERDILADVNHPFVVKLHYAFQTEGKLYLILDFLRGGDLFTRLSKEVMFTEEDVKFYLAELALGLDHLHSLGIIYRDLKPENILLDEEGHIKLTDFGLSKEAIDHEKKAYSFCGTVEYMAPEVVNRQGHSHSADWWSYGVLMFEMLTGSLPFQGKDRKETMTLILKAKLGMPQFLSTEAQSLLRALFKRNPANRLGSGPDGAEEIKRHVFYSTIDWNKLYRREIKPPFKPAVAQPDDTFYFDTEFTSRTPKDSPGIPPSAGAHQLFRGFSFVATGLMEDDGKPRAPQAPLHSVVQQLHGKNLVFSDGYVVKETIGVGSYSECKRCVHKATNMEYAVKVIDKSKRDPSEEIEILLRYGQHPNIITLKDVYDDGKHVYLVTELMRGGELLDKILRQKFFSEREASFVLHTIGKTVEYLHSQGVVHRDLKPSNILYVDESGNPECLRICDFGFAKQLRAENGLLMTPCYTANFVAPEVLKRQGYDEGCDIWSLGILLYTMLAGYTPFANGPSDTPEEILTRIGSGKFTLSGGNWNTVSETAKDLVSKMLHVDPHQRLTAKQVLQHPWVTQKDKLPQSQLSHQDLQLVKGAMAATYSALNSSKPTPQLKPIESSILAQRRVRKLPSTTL
Ribosomal protein S6 kinase alpha-2 (Homo sapiens), sequence (Q15349 whole entry): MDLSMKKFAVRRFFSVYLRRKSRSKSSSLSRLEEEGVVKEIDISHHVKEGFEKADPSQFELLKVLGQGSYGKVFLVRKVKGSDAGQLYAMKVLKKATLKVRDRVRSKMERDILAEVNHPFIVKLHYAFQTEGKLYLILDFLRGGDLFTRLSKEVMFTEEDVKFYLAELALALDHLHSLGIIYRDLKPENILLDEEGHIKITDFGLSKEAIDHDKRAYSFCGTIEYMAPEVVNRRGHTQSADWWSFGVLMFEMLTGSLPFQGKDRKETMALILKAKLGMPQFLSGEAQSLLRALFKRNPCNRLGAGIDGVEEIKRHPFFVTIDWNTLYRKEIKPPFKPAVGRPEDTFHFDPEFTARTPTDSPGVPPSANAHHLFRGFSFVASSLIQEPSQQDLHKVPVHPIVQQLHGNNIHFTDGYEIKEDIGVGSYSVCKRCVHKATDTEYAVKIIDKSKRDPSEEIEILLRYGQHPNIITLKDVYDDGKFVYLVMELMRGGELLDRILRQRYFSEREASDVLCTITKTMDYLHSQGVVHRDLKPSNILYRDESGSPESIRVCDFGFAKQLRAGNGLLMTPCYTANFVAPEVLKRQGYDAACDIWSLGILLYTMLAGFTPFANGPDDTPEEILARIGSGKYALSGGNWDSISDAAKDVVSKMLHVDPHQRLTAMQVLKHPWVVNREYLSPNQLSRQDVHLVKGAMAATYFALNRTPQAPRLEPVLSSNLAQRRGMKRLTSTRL
5'-AMP-activated protein kinase catalytic subunit alpha-1 (Homo sapiens), sequence (Q13131 whole entry, looked up): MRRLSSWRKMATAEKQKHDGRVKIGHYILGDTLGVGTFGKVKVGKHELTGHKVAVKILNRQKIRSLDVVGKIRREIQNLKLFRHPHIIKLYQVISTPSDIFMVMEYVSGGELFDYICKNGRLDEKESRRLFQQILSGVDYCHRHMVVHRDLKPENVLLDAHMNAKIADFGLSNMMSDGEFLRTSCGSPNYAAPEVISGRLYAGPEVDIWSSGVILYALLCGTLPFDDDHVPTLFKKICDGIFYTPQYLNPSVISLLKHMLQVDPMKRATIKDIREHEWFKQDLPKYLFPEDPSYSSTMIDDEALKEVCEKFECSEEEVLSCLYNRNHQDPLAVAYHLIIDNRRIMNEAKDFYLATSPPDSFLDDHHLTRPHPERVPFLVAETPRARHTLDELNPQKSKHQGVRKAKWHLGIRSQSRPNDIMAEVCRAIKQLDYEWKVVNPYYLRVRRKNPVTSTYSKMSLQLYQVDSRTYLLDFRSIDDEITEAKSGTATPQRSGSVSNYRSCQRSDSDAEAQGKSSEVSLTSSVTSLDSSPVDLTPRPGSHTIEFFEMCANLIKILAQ
Ribosomal protein S6 kinase alpha-6 (Homo sapiens), sequence (Q9UK32 whole entry): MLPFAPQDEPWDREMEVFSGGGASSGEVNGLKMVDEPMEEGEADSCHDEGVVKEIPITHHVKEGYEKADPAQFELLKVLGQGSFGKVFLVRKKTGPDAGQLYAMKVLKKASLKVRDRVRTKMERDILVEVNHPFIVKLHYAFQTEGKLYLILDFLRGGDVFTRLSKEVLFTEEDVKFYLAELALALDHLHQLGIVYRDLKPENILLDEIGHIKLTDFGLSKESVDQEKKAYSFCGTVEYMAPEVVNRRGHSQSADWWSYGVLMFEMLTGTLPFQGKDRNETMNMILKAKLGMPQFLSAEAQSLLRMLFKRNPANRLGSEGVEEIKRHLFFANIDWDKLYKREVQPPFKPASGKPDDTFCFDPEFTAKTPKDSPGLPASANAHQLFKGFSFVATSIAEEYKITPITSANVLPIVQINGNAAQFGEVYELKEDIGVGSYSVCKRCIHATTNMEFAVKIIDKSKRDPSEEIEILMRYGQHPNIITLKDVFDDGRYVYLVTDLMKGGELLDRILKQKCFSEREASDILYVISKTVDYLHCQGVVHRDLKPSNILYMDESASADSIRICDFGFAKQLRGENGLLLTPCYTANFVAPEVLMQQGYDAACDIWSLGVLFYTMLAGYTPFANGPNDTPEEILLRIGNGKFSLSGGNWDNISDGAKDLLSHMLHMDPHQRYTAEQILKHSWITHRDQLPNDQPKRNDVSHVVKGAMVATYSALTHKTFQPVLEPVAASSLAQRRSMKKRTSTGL

Row | SMILES | inhibition [1] [%] | inhibition [2] [%] | inhibition [3] [%] | inhibition [4] [%] | inhibition [5] [%] | inhibition [6] [%] | inhibition [7] [%] | inhibition [8] [%] | inhibition [9] [%] | inhibition [10] [%] | inhibition [11] [%] | inhibition [12] [%] | inhibition [13] [%] | inhibition [14] [%] | inhibition [15] [%] | inhibition [16] [%] | inhibition [17] [%] | inhibition [18] [%] | inhibition [19] [%] | inhibition [20] [%]
1 | NS(=O)(=O)c1ccc(N/N=C2\C(=O)Nc3ccc(Cl)cc32)cc1 | 2.29 | 3.76 | 10.6 | 1.95 | 4.81 | 1.84 | 3.95 | 1.83 | 2.94 | 0.98 | 3.15 | 3.68 | 7.28 | 2.41 | 5.65 | 4.29 | 3.61 | 6.79 | 16.1 | 1.86
2 | COc1ccc(-c2nn3ncccc3c2-c2ccnc(Nc3cccc(C(F)(F)F)c3)n2)cc1 | 0.6 | 2.74 | 1.41 | 1.07 | 2.11 | 1.27 | 1.97 | 1.64 | 2.11 | 0.81 | 0.26 | 1.37 | 2.02 | 1.57 | 4.94 | 3.1 | 3.41 | 2.78 | 3.84 | 1.06
3 | Cc1ccc2c(c1)/C(=N/Nc1ccc(S(N)(=O)=O)cc1)C(=O)N2 | 2.75 | -0.99 | 2.52 | 0.21 | 0.22 | 0.34 | 2.42 | 0.05 | 3.92 | 1.62 | 2.46 | 0.97 | 1.07 | 1.13 | 0.76 | -0.94 | -1.14 | 1.77 | 6.53 | 0.59
4 | COC(=O)Nc1nc2cc(Oc3ccc(NC(=O)Nc4cccc(Br)c4)cc3)ccc2[nH]1 | 7.16 | 3.44 | 6.83 | 1.44 | 1.53 | 1.69 | 0.56 | 1.65 | 2.4 | 1.97 | 1.35 | 4.42 | 6.16 | 2.07 | 3.07 | 2.77 | 3.45 | 2.86 | 2.58 | 0.56
5 | c1ccc(Cc2nc3ccc(Nc4ncnc5ccccc45)cc3[nH]2)cc1 | 1.95 | 2.34 | 4.82 | 2.52 | 4.1 | 0.88 | 2.69 | 1.07 | 3.24 | 0.96 | 0.98 | 1.05 | 6.43 | 1.59 | 5.44 | 2.24 | 3.66 | 3.03 | 4.08 | -0.36
6 | C[C@@H](Oc1cc(-n2cnc3ccc(OCC4CCN(C)CC4)cc32)sc1C(N)=O)c1ccccc1C(F)(F)F | 12 | 1.51 | 12 | 5.1 | 32.7 | 11.8 | 52 | 3.14 | 30.9 | 13.2 | 54.9 | 0.5 | 2.02 | -2.58 | -0.14 | -1.97 | -2.55 | 5.76 | 32.6 | 2.88
7 | COc1cc(/C=N/Nc2ncnc3c2cnn3C(C)C)ccc1O | 4.3 | 0.86 | 2.83 | 10.4 | 1.08 | 0.95 | 1.27 | 1.98 | 2.99 | 1.4 | 3.17 | 1.69 | 2.88 | 1.5 | 1.93 | 0.68 | 2.8 | 1.32 | 4.22 | 3.01
8 | CN(C)c1cc2c(Nc3ccc4c(cnn4Cc4ccccc4)c3)ncnc2cn1 | 2.38 | 2.57 | 3.89 | 0.98 | 3.04 | 1.41 | 2.13 | 1.63 | 3.42 | 0.97 | 1.71 | 1.94 | 2.27 | 0.16 | -0.04 | 1.86 | 1.33 | 2.65 | 3.27 | 1.84
9 | O=C1Nc2ccc(-c3cccnc3)cc2C1=Cc1cc(Br)c(O)c(Br)c1 | 4.77 | 2.87 | 7.43 | 2.15 | 2.73 | 0.76 | -1.29 | 1.03 | 3.66 | 1.69 | 5.51 | 3.01 | 3.05 | 1.63 | 6.41 | 3.1 | 2 | 3.07 | 3.3 | 2.54
10 | CC(C)c1ccc(Nc2nccc(-c3cnn4ncccc34)n2)cc1 | 10.9 | 5.29 | 24.7 | 0.96 | 3.69 | -0.01 | 2.08 | 0.12 | 2.76 | -0.42 | 1.84 | 1.8 | 3.19 | 0.34 | 3.21 | 2.01 | 0.79 | 1.84 | 3.55 | 2.35
11 | ON=C1CCc2cc(-c3nc(C4CCNCC4)[nH]c3-c3ccncc3)ccc21 | 0.82 | -1.08 | -0.29 | -1.46 | -1.99 | -1 | -0.39 | 0.31 | 1.01 | 0.13 | -0.49 | 0.64 | 0.87 | -0.56 | -1.29 | -1.46 | -0.07 | -0.26 | -1.59 | -1.32
12 | COc1cc2ncn(-c3cc(OCc4ccccc4S(C)(=O)=O)c(C#N)s3)c2cc1OC | 6.5 | 5.73 | 6.61 | 5.57 | 14 | 5.02 | 13.7 | 3.37 | 10.2 | 3.14 | 16.4 | 2.34 | 4.47 | 2.96 | 4.38 | 4.43 | 4.05 | 33.4 | 74.6 | 5.84
13 | COc1cc2ncnc(Nc3ccc(C)c(O)c3)c2cc1OC | 0.99 | 3.05 | 3.9 | 1.8 | 6.05 | 1.52 | 3.02 | 3.28 | 3.51 | 2.48 | 3.03 | 2.84 | 5.46 | 3.56 | 2.34 | 2.82 | 4.55 | 4.38 | 5.7 | 3.32
14 | Nc1nccc(-c2c(-c3ccc(F)cc3)ncn2CCCN2CCOCC2)n1 | 3.31 | 4.99 | 5.24 | 2.16 | 4.6 | 1.92 | 2.6 | 3.04 | 2.27 | 2.26 | 3.56 | 1.7 | 5.95 | 0.32 | 6.95 | 3.43 | 3.38 | 3.37 | 3.19 | 3.33
15 | CS(=O)(=O)Nc1cccc(-c2ccc3c(NC(=O)C4CC4)n[nH]c3c2)c1 | 0.09 | 0.82 | -0.9 | -0.15 | -0.83 | 1.31 | 1.41 | 1.1 | 2.19 | 1.24 | 1.64 | 1.2 | 1.36 | 0.93 | -0.04 | 1.19 | -0.96 | 1.97 | 1.56 | -0.32
16 | CCn1c(-c2nonc2N)nc2ccc(F)cc21 | 9.21 | 5.67 | 19 | 4.37 | 21 | 2.79 | 9.91 | 2.93 | 14 | 1.56 | 3.11 | 4.63 | 5.34 | 0.38 | 7.92 | 4.43 | 9.8 | 5.34 | 5.71 | 4.08
17 | Cc1cc(Cl)cc2c1NC(=O)C2=NNc1ccc(S(N)(=O)=O)cc1 | 0.46 | 2.77 | 4.97 | 2.28 | 4.19 | 1.6 | 3.02 | 2.57 | 1.19 | 0.74 | 1.2 | 2.17 | 3.67 | 1.33 | 7.78 | 2.89 | 5.67 | 1.67 | 4.05 | -0.13
18 | Cc1ccc2c(-c3ccnc(Nc4cccc(C(F)(F)F)c4)n3)c(-c3ccccc3)nn2n1 | 3.58 | 3.31 | 3.33 | 0.52 | 2.33 | -0.67 | 0.59 | 3.58 | 3.98 | 0.82 | 2.56 | 2.23 | 3.64 | 5.64 | -0.25 | 3.07 | 4.11 | 0.65 | 2.66 | 5.96
19 | Cc1nc(-c2ccccc2)n2nc(NCCCN3CCOCC3)ncc12 | 0.26 | 2.1 | 0.91 | 1.44 | 5.36 | 2.6 | 7.74 | 3.24 | 7.6 | 2.39 | 12.8 | 2.86 | 2.79 | 2.32 | 0.65 | 0.22 | 1.99 | 2.89 | 6.04 | 3.08
20 | O=C1Nc2ccccc2/C1=C/Nc1ccc2[nH]c(=O)[nH]c2c1 | 4.42 | 3.76 | 13.7 | 3.61 | 20.9 | 2.19 | 14.7 | 4.19 | 20.5 | 2.19 | 16.3 | 5.08 | 22.7 | 1.44 | 13.4 | 3.83 | 9.07 | 6.25 | 20 | 4.32
21 | Cc1ccc(C(=O)NC2CC2)cc1-c1ccc2[nH]ncc2c1 | 6.16 | 0.52 | 16.1 | 1.16 | 1.93 | 2.94 | 4.97 | -0.94 | 0.23 | -0.73 | -0.57 | -2.34 | -1.16 | -5.03 | -0.82 | -5.05 | 1.68 | -1.87 | 0.2 | 0.12
